Test [1] deals with Nuclear receptor coactivator 1 (Homo sapiens) (UniProt Q15788). Nature of the test: SRC1 coactivator transcriptional activity inhibitors, confirmation, cell-based, luminescence, quadruplicate (AID 588820;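 active means mean inhibition above 46.68%, the untreated control wells mean plus 3 SD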;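 further: 0% = DMSO wells and 100% = gossypol 36 µM treated wells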). Conditions: HEK293 GAL4-SRC1 luciferase reporter, at 3.6 µM, hits give high values. On the technique in general: Reporter assays use an easily measured gene product as a stand-in for the process of interest.
Nuclear receptor coactivator 1 (Homo sapiens), sequence (Q15788 whole entry, looked up, the tested form may be a part): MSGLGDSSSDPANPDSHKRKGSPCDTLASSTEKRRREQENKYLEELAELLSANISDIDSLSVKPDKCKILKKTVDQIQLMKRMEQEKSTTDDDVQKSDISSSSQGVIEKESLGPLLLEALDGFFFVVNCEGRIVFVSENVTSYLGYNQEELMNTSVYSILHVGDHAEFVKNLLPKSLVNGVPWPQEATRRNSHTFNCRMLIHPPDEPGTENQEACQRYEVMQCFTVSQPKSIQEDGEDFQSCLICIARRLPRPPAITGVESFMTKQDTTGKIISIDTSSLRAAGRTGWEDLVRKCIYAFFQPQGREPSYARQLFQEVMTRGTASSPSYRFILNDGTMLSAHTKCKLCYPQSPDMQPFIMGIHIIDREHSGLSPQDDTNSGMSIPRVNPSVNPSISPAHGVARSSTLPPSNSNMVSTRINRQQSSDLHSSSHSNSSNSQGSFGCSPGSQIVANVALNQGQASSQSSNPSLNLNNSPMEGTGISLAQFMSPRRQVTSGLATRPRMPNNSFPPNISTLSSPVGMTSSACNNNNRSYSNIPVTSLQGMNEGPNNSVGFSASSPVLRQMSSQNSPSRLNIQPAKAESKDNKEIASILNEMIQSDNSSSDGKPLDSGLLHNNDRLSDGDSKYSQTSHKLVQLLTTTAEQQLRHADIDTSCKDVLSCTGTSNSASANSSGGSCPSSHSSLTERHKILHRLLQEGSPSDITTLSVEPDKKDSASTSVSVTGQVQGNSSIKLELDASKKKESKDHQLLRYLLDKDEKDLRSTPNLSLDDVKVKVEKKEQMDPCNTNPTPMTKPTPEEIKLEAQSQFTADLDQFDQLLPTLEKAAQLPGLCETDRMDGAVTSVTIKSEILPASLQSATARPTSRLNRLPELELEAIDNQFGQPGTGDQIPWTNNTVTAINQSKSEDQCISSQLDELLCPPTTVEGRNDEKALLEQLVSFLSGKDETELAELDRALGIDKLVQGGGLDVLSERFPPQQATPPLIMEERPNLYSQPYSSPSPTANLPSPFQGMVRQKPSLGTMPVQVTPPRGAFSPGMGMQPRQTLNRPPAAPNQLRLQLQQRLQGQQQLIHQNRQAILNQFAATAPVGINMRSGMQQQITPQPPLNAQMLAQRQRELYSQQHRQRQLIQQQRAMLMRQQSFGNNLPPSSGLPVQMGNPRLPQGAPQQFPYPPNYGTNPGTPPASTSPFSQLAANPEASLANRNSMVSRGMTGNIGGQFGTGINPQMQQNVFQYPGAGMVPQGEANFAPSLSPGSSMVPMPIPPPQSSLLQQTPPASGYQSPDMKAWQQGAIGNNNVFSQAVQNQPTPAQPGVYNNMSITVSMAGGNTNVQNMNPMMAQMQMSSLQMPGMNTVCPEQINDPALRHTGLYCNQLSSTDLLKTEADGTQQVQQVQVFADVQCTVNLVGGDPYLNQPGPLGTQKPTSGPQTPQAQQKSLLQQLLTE

Test [2] can be described thus: VP16 transactivation inhibitors, counter-screen for SRC1 inhibitor project, cell-based, luminescence, high throughput (AID 588824). Conditions: cell-based VP16 transactivation luciferase luminescence; at 3.6 µM; hits give high values. A general note: A counterscreen serves to expose hits that act by an unwanted route or on another target.

Consider 72 molecules from PubChem BioAssay.

As a reminder, the inhibition is the drop in the measured response relative to a control, in per cent.

A number with no mark means an inactive call. The source made the active and inactive calls. Unless noted, no stated cut-off is given here; in the data, active means inhibition above about 25%; inactive means the rest.

Consider `Cc1cccc(N2CCN(S(=O)(=O)c3cc(-c4cc(C)no4)ccc3C)CC2C)c1` (centres undefined), for which the inhibition is -10.5% in test [1] and 33.8% (active) in test [2].
As to `O=C(CN1C(=O)CCC1=O)Nc1ccc(S(=O)(=O)N2CCOCC2)cc1`, the values for the inhibition in test [1] and in test [2] were -20.2% and 4.05%, respectively.
On to `COc1ccc(OCCN2CCN(C(=O)c3ccc(OC(F)F)c(OC)c3)CC2)cc1`, for which the inhibition in test [1] was 2.42%; in test [2], 2.73%.
`CC1(C)CC(=O)c2sc(N)nc2C1`: the inhibition was -9.15% in test [1] and 0.81% in test [2].
As for `CCN(CC)CCNC(=O)CCN1N=C(c2ccccc2)CCC1=O`, the inhibition was -4.6% in test [1] and -9.8% in test [2].
The corresponding values for `COc1ccc(CNC(=O)c2cc3c(C)nc4ccccc4c3o2)c(OC)c1` are -5.62% and 22.3%.
The corresponding values for `N#Cc1cc2ccncc2c2ccccc12` are 30.8% and 16.7%.
The corresponding values for `Cc1cccc(C(=O)OCC(=O)NNC(=O)c2cccs2)c1O` are -18.5% and -2.62%.
Regarding `CCCCc1ccc(NC(=O)c2ccc(N(C)S(C)(=O)=O)cc2)cc1`, the inhibition is -25.4% in test [1] and 31.3% (active) in test [2].
With `COc1ccc(S(=O)(=O)N2CCCCCC2)cc1C(=O)N(C)CCOc1ccccc1`, the figures for the inhibition in test [1] and in test [2] were 5.04% and -8.6%, respectively.
The corresponding values for `Cc1ccc(C2/C(=C(\O)c3ccc4c(c3)OCCO4)C(=O)C(=O)N2Cc2cccnc2)cc1` (centres undefined) are -15.5% and -9.56%.
For `NS(=O)(=O)c1ccc(N=Nc2c(O)ccc3ccccc23)cc1` the same measures were 7.96% and 4.7%.
Turning to `CCc1ccc(-c2nnn(CCC(=O)OC)n2)cc1`, the inhibition in test [1] was -2.93%; in test [2], 9.9%.
The corresponding values for `O=C(c1nnsc1S(=O)c1ccc(Cl)cc1)N1CCOCC1` (centres undefined) are -24.9% and -6.26%.
The corresponding values for `CCN(C(=O)CN1C(=O)S/C(=C\c2cccc(Cl)c2)C1=O)C1CCS(=O)(=O)C1` (centres undefined) are 4.59% and 4.57%.
For `CCN(CC)c1ccc(/C=N/Nc2nc3ccccc3[nH]2)c(O)c1` the same measures were -7.34% and 3.82%.
As for `CCc1ccc(CNC(=O)C2CCCN(S(=O)(=O)N(CC)c3ccccc3)C2)cc1` (centres undefined), the inhibition in test [1] is -39.2%; in test [2] it was -3.99%.
As to `CSCCC(NC(=O)c1ccco1)C(=O)OCC(=O)N(Cc1ccccc1)C(C)(C)C` (centres undefined), the values for the inhibition in test [1] and in test [2] were -15.8% and -3.79%, respectively.
Turning to `O=C(NNC(=O)c1ccccc1O)c1ccc(Cl)c(S(=O)(=O)N2CCc3ccccc32)c1`, the figures for the inhibition in test [1] and in test [2] were 8.03% and 14.9%, respectively.
For `O=C(c1ccccc1)C1CCN(C(=O)c2ccc(Cl)cc2)CC1`, the inhibition in test [1] is 7.58%; in test [2] it was 5.47%.
The corresponding values for `O=c1cc(N2CCN(c3ccccc3Cl)CC2)[nH]c(=O)n1Cc1ccc(F)cc1` are -4.06% and 16.8%.
The corresponding values for `O=C(Cc1cccs1)N(CC1CCCO1)C1(C(=O)NC2CCCC2)CCCCC1` (centres undefined) are 3.51% and 17.6%.
With `CC(C)Cn1c(N)c(C(=O)COC(=O)c2cc3ccccc3cc2O)c(=O)n(C)c1=O`, the inhibition in test [1] was 14.6%; in test [2] it was 8.44%.
For `Cc1ccccc1C(OCC(O)CN1CCN(CCO)CC1)c1ccccc1` (centres undefined) the same measures were -13.1% and 3.65%.
For `Cc1ccc2oc(C(=O)NC3CCS(=O)(=O)C3)cc(=O)c2c1` (centres undefined) the same measures were -6.08% and -12.1%.
The corresponding values for `O=C(Nc1ccncc1)c1ccc(Cl)c(S(=O)(=O)N2CCc3ccccc32)c1` are -6.49% and 36.8% (active).
For the molecule `O=C(O)c1cc(=O)[nH]c2ccc(S(=O)(=O)Nc3ccc(F)cc3)cc12`, the inhibition is -12.9% in test [1] and 7.7% in test [2].
For `CSc1nc2[nH]ncc2c(=O)[nH]1` the same measures were -1.61% and 1.46%.
The corresponding values for `CC(C)C(=O)N1CCN(c2ccc(NC(=O)c3ccc4c(c3)OCCO4)cc2Cl)CC1` are -52.5% and -6.57%.
Regarding `Cc1cccc(C)c1NC(=O)C1(C)CCC(=O)N1c1cc(C(C)(C)C)nn1C` (centres undefined), the figures for the inhibition in test [1] and in test [2] were -13.6% and -5.42%, respectively.
Consider `Cc1nc2ccccc2c(N)c1C(=O)/C=C/c1ccccc1`, for which the inhibition in test [1] is 28.7%; in test [2] it was 31.6% (active).
As for `O=c1ccc2c(ccc3ncccc32)o1`, the inhibition in test [1] is 18.8%; in test [2], 8.67%.
For `O=C(c1ccccc1)c1sc(Nc2ccc3c(c2)OCO3)nc1-c1ccccc1`, the inhibition is 13.9% in test [1] and 18.1% in test [2].
For `COc1cc2c(cc1OC)C(NC(=O)C(F)(F)F)CNC2=O` (centres undefined) the same measures were 45.5% and 22.3%.
`Cc1ccc(S(=O)(=O)NNC2=NS(=O)(=O)c3ccccc32)c(C)c1`: the inhibition is -17.6% in test [1] and -7.56% in test [2].
For `COc1ccc(C(=O)c2c(C)c3ccccc3n2CC(O)CNC(C)C)cc1` (centres undefined), the inhibition in test [1] was -15.4%; in test [2], -0.38%.
Consider `Cc1cc(NCc2cccnc2)no1`, for which the inhibition in test [1] is -7.64%; in test [2], 9.01%.
For `Cc1cc(OCC(O)CN2CCc3ccccc3C2)cc(C(C)C)c1` (centres undefined) the same measures were -16.6% and -6.97%.
With `Cc1ccc(S(=O)(=O)Nc2c(NC3CCCCC3)c3ccccc3oc2=O)c(C)c1`, the inhibition in test [1] is 15.7%; in test [2] it was 13.5%.
For `COc1cccc(OCCn2cc(C(C)=O)c3ccccc32)c1` the same measures were 10.7% and 30.8% (active).
As for `Cc1cccc(C)c1NC(=S)N(CCN(C)C)Cc1cccs1`, the inhibition was -19.4% in test [1] and -2.41% in test [2].
As for `CC(=O)N1CN(C2CCCC2)Cc2c1sc1c2CCCC1`, the results for the inhibition in test [1] and in test [2] were 6.63% and 14.4%, respectively.
For `Cc1ccc(S(=O)(=O)N2CCN(C(=O)c3ccc(S(=O)(=O)N4CCCC4)cc3)CC2)cc1` the same measures were 1.07% and 9%.
The corresponding values for `C=CCc1ccccc1OCC(=O)N/N=C/c1ccc(OC(C)=O)cc1OC(C)=O` are 16.6% and -4.05%.
`O=C(NCCC(=O)N1CCCC(C(F)(F)F)C1)c1ccc(Br)cc1` (centres undefined): the inhibition in test [1] is -7.52%; in test [2], -9.82%.
On to `CC(=C\c1ccccc1)/C=C1/SC(=S)N(CCC(=O)O)C1=O`, for which the inhibition in test [1] was -20.4%; in test [2], -5.15%.
The corresponding values for `Cn1c(=O)c2[nH]c(Nc3ccccc3)nc2n(C)c1=O` are -22.1% and 0.08%.
The corresponding values for `N#Cc1c(-c2ccccc2)c(C#N)c2nc3ccccc3n2c1N` are 15.8% and 17.8%.
For `CC1CC(C)CN(c2ncnc3c2cnn3-c2ccc(Cl)cc2)C1` (centres undefined) the same measures were -96.6% and -50.9%.
As for `Cc1cccc(NC(=O)C2CCN(S(=O)(=O)c3ccc4c(c3)OCCCO4)CC2)n1`, the inhibition in test [1] was -23.6%; in test [2] it was 17.2%.
The corresponding values for `CCOc1cc(C(=S)N2CCCCC2)ccc1OCC(=O)NCc1ccccc1` are -15.9% and -12.5%.
The corresponding values for `COc1ccc(C(=O)NNC(=O)C(=O)N2CCCCC2)cc1OC` are -5.24% and -0.82%.
The corresponding values for `CC(=O)OCC1OC(n2cc(F)c(=O)[nH]c2=O)C(OC(C)=O)C1OC(C)=O` (centres undefined) are 5.02% and 22.9%.
On to `CC(=O)c1cc2c(C)cc(=O)oc2cc1O`, for which the inhibition was 19.4% in test [1] and 6.17% in test [2].
For `CCCS(=O)(=O)c1c(S(=O)(=O)CCC)c2c(C)cccn2c1C(=O)N/N=C/c1cc(O)cc(O)c1` the same measures were 20.8% and 24.6%.
Take `c1ccc2c(c1)CCN(c1nc3cc4c(cc3s1)OCCO4)C2`: the inhibition in test [1] was -22.2%; in test [2] it was 2.93%.
On to `C[C@H](N)c1nnc(SCC(N)=O)o1`, for which the inhibition was -1.81% in test [1] and -12.9% in test [2].
Take `O=C(COC(=O)CCC(=O)c1ccccc1)Nc1nnc(-c2ccccc2)o1`: the inhibition in test [1] was -19.6%; in test [2], -8.55%.
Turning to `CCOC(=O)C1CCN(S(=O)(=O)c2ccc3c(c2)CC(C)N3C(=O)C2CC2)CC1` (centres undefined), the inhibition is -22.1% in test [1] and 3.71% in test [2].
On to `COc1ccccc1CNC(=O)C1CCCN(S(=O)(=O)c2cccc3nsnc23)C1` (centres undefined), for which the inhibition in test [1] was -23.4%; in test [2] it was -0.08%.
`CC(=O)c1cccc(NC(=O)c2cc(Cl)sc2Cl)c1`: the inhibition in test [1] is -60.7%; in test [2], -30.6%.
For `COc1ccc(NS(=O)(=O)c2cc(NC(=O)CC(C)(C)C)ccc2N2CCCC2)cc1` the same measures were -10.7% and -1.18%.
For `Cc1nnc(N2CCN(Cc3ccccc3)CC2)[nH]c1=O` the same measures were -4.97% and -7.63%.
Turning to `O=C(NCc1cccc(C(F)(F)F)c1)c1csc([C@@H]2O[C@H](CO)[C@H](O)[C@H](O)[C@H]2O)n1`, the inhibition is -9.94% in test [1] and -4.13% in test [2].
For `CS(=O)(=O)c1ccc(NC(=O)CCN2C(=O)C3CCCCC3C2=O)cc1` (centres undefined) the same measures were -9.83% and -10.5%.
For `Cc1ccc(O)c(C(=O)c2cnn(C(=O)COc3ccc(Cl)cc3)c2)c1` the same measures were 23.6% and 4.05%.
For `O=C(Nc1cccc(Br)c1)c1cc(S(=O)(=O)N2CCOCC2)cs1` the same measures were -2.57% and -2.73%.
Take `CN1CCN(C(=O)CCN2C(=O)/C(=C/c3cccc(Br)c3)SC2=S)CC1`: the figures for the inhibition in test [1] and in test [2] were 10.7% and 16.9%, respectively.
Regarding `COc1ccc(S(=O)(=O)Nc2ccc(F)c(Cl)c2)cc1OC`, the inhibition was -9.19% in test [1] and -10.6% in test [2].
In the case of `CN1CCN(c2ccc(Cl)cc2NC(=O)CC2OC(=O)c3ccccc32)CC1` (centres undefined), the figures for the inhibition in test [1] and in test [2] were -37.2% and -6.69%, respectively.
The corresponding values for `CCC1CCCCN1C(=O)CSc1nc(N)cc(=O)[nH]1` (centres undefined) are -15.7% and -3.43%.
For `CCN(CC)S(=O)(=O)c1cccc(C(=O)OCC(=O)Nc2ccc3c(c2)c2ccccc2n3CC)c1` the same measures were -11.9% and 24.3%.
